A word on the inhibition: it is the relative decrease from the control value, in per cent.

Mast/stem cell growth factor receptor Kit (Homo sapiens), sequence (P10721 whole entry): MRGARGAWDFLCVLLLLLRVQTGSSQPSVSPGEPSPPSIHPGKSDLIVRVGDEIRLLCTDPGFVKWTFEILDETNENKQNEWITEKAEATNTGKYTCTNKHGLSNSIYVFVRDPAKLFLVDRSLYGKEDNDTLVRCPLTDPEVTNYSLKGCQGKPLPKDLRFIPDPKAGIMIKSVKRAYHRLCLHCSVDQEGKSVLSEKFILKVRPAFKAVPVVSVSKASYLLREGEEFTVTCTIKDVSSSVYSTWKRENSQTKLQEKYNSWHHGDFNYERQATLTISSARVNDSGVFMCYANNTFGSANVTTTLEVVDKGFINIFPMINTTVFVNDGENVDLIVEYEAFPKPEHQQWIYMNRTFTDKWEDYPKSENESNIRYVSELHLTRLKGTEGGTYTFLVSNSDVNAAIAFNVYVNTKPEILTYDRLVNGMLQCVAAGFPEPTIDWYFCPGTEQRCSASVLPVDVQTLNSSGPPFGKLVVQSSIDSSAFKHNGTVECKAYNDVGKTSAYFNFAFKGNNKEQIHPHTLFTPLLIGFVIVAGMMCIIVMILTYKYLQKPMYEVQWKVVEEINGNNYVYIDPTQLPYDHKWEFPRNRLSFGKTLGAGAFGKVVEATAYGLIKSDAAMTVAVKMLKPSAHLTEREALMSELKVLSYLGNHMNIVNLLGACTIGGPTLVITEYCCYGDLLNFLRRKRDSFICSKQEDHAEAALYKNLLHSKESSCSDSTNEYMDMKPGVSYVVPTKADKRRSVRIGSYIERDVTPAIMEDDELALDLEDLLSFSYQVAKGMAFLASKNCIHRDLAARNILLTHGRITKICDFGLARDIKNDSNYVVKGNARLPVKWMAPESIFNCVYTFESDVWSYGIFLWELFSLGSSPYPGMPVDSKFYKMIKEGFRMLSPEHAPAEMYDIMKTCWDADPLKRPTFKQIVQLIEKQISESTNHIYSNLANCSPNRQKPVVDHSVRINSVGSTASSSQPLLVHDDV

One assay has as its target Mast/stem cell growth factor receptor Kit (Homo sapiens) (UniProt P10721). The following applies: at 1 µM.
Take `c1ccc(COc2ccc(Nc3ncnc4ccc(-c5ccco5)cc34)cc2)cc1`: the inhibition is -0.06%.
Take `N#Cc1c(NC(=O)c2ccc(F)cc2)sc2c1CCCC2`: the inhibition was determined as 5.86%.
On to `COc1cc(/C=N/Nc2ncnc3[nH]ncc23)ccc1O`, for which the inhibition was found to be 49.4%.
In the case of `Nc1nc(-c2cccc(Cl)c2)c(-c2ccc3ncccc3n2)s1`, the inhibition came out at 7.87%.
In the case of `COc1cc2ncn(-c3cc(OCc4ccccc4C(F)(F)F)c(C(=O)N(C)C)s3)c2cc1OC`, the inhibition came out at 3.36%.
Consider `COC(=O)Nc1nc2ccc(S(=O)(=O)c3ccc(NC(=O)Nc4cc(C(F)(F)F)ccc4F)cc3)cc2[nH]1`, for which the inhibition is -0.26%.
`COc1ccc(-c2cc3c(N)ncnc3o2)cc1`: the inhibition came to 8.52%.
For `COc1cc(N2CCN(C(C)C)CC2)ccc1Nc1nc(Nc2ccc(F)cc2C(N)=O)c2cc[nH]c2n1`, the inhibition was 4.94%.
For the compound `CC1=C(C(=O)Nc2cc(Cl)c3[nH]ncc3c2)C(c2ccc(C(F)(F)F)cc2)CC(=O)N1` (stereo not drawn), the inhibition came out at 0.36%.
On to `CC(=O)NCc1cccc(C#Cc2cncnc2Nc2ccc(OCc3cccc(F)c3)c(Cl)c2)c1`, for which the inhibition stood at 0.4%.
As for `CCn1c(-c2nonc2N)nc2c(C#CC(C)(C)O)ncc(OC3CCNCC3)c21`, the inhibition worked out at 3.87%.
Turning to `NS(=O)(=O)c1ccc(Nc2ncc(-c3ccccc3)o2)cc1`, the inhibition was 88.6%.
For the compound `CCCN(CCS(C)(=O)=O)Cc1ccc(-c2ccc3ncnc(Nc4ccc(OCc5cccc(F)c5)c(Cl)c4)c3c2)o1`, the inhibition was 4.79%.
On to `CN1CCC(n2cnc(-c3ccc(F)cc3)c2-c2ccnc(Nc3ccccc3)n2)CC1`, for which the inhibition was 6%.
For the compound `COc1ccc(CNC(=O)c2ccc(-c3cc(-c4nnc(C)o4)ccc3C)cc2)cc1`, the inhibition worked out at 6.51%.
Turning to `COc1cc(Nc2nccc(Nc3ccc4c(C)n[nH]c4c3)n2)cc(OC)c1OC`, the inhibition was found to be 95.8%.
Still for that read-out and setting: for `CN1CCC(n2cnc(-c3ccc(F)cc3)c2-c2ccnc(N)n2)CC1` the value was 9.51%; for `COc1ccc2c(-c3ccnc(Nc4cccc(OC(F)(F)F)c4)n3)cnn2n1`, 45.9%.

The next assay deals with Mast/stem cell growth factor receptor Kit (Homo sapiens), P10721 [D816V]. The following applies: at 0.1 µM.
Mast/stem cell growth factor receptor Kit (Homo sapiens), P10721 [D816V], sequence (P10721 whole entry D816V): as the sequence (P10721 whole entry) above, with D816V counted along it
With `CCn1cc(-c2ccnc3[nH]ccc23)c(-c2cccc(NC(=O)Nc3ccc(OCc4ccccc4)cc3)c2)n1`, the inhibition was found to be 1.35%.
As to `Cc1cccc(Nc2ncc(-c3ccccc3)o2)c1`, the inhibition turned out to be 1.52%.
With `Nc1nc(-c2ccc(F)cc2)c(-c2ccc3ncccc3n2)s1`, the inhibition turned out to be 1.91%.
The same measure, in the same setting: for `FC(F)(F)c1cccc(-c2nn3ncccc3c2-c2ccnc(Nc3ccc4c(c3)OCCO4)n2)c1` the value was 1.11%; for `CNC(=O)c1cncc(/C=C/c2ccccc2Cl)c1`, -0.76%; for `O=C(O[C@H]1CN[C@H](C#Cc2cc3ncnc(Nc4ccc(Cc5ccccc5)cc4)c3s2)C1)N1CCOCC1`, 8.25%.
On the same count and under the same terms, for `COc1ccc(-c2nn3ncccc3c2-c2ccnc(Nc3ccc4c(c3)OCCO4)n2)cc1` the value was -1.73%; for `CCNC(=O)O[C@H]1CN[C@H](C#Cc2cc3ncnc(Nc4ccc(OCc5cccc(F)c5)c(Cl)c4)c3s2)C1`, 2.43%; for `COc1ccc(-c2oc3ncnc(N)c3c2-c2ccc(NC(=O)Nc3cc(C(F)(F)F)ccc3F)cc2)cc1`, 2.85%.
For the compound `CCn1c(-c2nonc2N)nc2cnc(Oc3cccc(NC(=O)c4ccc(N(C)C)cc4)c3)cc21`, the inhibition amounted to 0.14%.
In the case of `CCn1c(-c2nonc2N)nc2c(C#CC(C)(C)O)nc(OC[C@H](N)c3ccccc3)cc21`, the inhibition worked out at 1.78%.
Turning to `Fc1ccc(-c2nn3ncccc3c2-c2ccnc(Nc3ccc4c(c3)OCCO4)n2)cc1`, the inhibition was found to be 3.55%.
With `COc1cccc(-c2c[nH]c3c(N/N=C/c4ccncc4)ncnc23)c1`, the inhibition is 8.75%.
Turning to `O=C(Nc1n[nH]c2cc(-c3ccc(F)cc3)ccc12)C1CC1`, the inhibition was determined as 3.06%.
As to `Clc1ccc(-c2nn3ncccc3c2-c2ccnc(Nc3ccccc3)n2)cc1`, the inhibition turned out to be 1.51%.
As for `c1ccc(COc2ccc(Nc3ncnc4ccc(-c5ccco5)cc34)cc2)cc1`, the inhibition was -2.23%.
Regarding `N#Cc1c(NC(=O)c2ccc(F)cc2)sc2c1CCCC2`, the inhibition is -0.47%.
As for `COc1cc(/C=N/Nc2ncnc3[nH]ncc23)ccc1O`, the inhibition came out at 8.85%.
On to `Nc1nc(-c2cccc(Cl)c2)c(-c2ccc3ncccc3n2)s1`, for which the inhibition worked out at 1.78%.
The same measure, in the same setting: as for `COc1cc2ncn(-c3cc(OCc4ccccc4C(F)(F)F)c(C(=O)N(C)C)s3)c2cc1OC`, the figure is 0.31%.
Still for that read-out and setting: as for `COC(=O)Nc1nc2ccc(S(=O)(=O)c3ccc(NC(=O)Nc4cc(C(F)(F)F)ccc4F)cc3)cc2[nH]1`, the figure is 3.87%; as for `COc1ccc(-c2cc3c(N)ncnc3o2)cc1`, 1.15%.
Take `COc1cc(N2CCN(C(C)C)CC2)ccc1Nc1nc(Nc2ccc(F)cc2C(N)=O)c2cc[nH]c2n1`: the inhibition is -1.16%.
Regarding `CC1=C(C(=O)Nc2cc(Cl)c3[nH]ncc3c2)C(c2ccc(C(F)(F)F)cc2)CC(=O)N1` (stereo not drawn), the inhibition worked out at 4.84%.
Consider `CC(=O)NCc1cccc(C#Cc2cncnc2Nc2ccc(OCc3cccc(F)c3)c(Cl)c2)c1`, for which the inhibition is -2.07%.

Values taken from ChEMBL document CHEMBL1961873, “Compounds: GSK PKIS; Assays: Nanosyn kinase panel” (2012).
